# The supplement of paper PMC7156485
# Values without a mark were called inactive.
# System: HCC1569
# Assay: H1.0 immunofluorescence intensity relative to DMSO (% of DMSO); higher = stronger H1.0 induction, active = 140 or more
# Settings: concentration: 10 µM; 24 h
# Method in brief: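 Cell number or H1.0 nuclear intensity appears as percent of the plate control, based on the median of replicates. Measurements came from HCC1569 and TDF cells exposed in triplicate to compounds at 10 µM for 24 h at 37 °C, then imaged in six fields per well at ×10. Positional effects were smoothed out of HCC1569 values.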
# 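Also: TDF is a line of transformed human dermal fibroblasts of mesenchymal origin.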
row,Compound,H1.0 immunofluorescence intensity
1,COc1ccccc1CNCCCCCCNCCCCCCCCNCCCCCCNCc1ccccc1OC.Cl.Cl.Cl.Cl [Methoctramine tetrahydrochloride],98
2,C[N+](C)(CCCCCC[N+](C)(C)CCCN1C(=O)c2cccc3cccc(c23)C1=O)CCCN1C(=O)c2cccc3cccc(c23)C1=O.[Br-].[Br-],108
3,CC(C)NCC(O)c1ccc(O)c(O)c1 (racemic) [DL-Isoproterenol],101
4,Cc1ccc(C(=CCN2CCCC2)c2ccccn2)cc1.Cl [Triprolidine hydrochloride],90
5,O=P(O)(O)C(O)(Cn1ccnc1)P(=O)(O)O [Zoledronic acid],100
6,c1coc(CNc2ncnc3nc[nH]c23)c1 [Kinetin],92.8
7,CC1=C(C(=O)Nc2cc3cn[nH]c3cc2F)C(c2ccc(C(F)(F)F)cc2)CC(=O)N1 (centres undefined),107
8,"O=C(O)COc1ccc(C(=O)c2cccs2)c(Cl)c1Cl [[2,3-dichloro-4-(2-thienylcarbonyl)phenoxy]acetic acid]",109
9,CCCCNc1ncc(C(=O)NCc2ccc(-n3ccnc3)cc2)c(NC2CCC(O)CC2)n1 (centres undefined),104
10,O=C([O-])CCC(NC(=O)c1ccccc1C(=O)[O-])C(=O)[O-].[Na+].[Na+].[Na+] [Phthalamoyl-L-glutamic acid trisodium],170 (active)
11,CCCCCCCCCCCCCCCCC(=O)O [Heptadecanoic acid],103
12,COc1ccccc1OCC(O)CN1CCN(CC(=O)Nc2c(C)cccc2C)CC1.Cl.Cl (centres undefined) [Ranolazine.2HCl],102
13,Cl.NCCCCC(=O)O [5-Aminovaleric acid hydrochloride],91.6
14,COc1cc2c(CCNC(C)=O)c[nH]c2cc1O [6-Hydroxymelatonin],94
15,Cn1cnc2cc3c(Nc4cccc(Br)c4)ncnc3cc21,117
16,CCC1(C)CC(=O)NC1=O (centres undefined) [Ethosuximide],88
17,COc1cc(NC(C)CCCN)c2ncccc2c1 (centres undefined) [Primaquine],113
18,"CCC12CCCN3CCc4c(n(c5ccccc45)C(=O)C1)C32 (single isomer, unassigned; (-)) [(-)-Eburnamonine]",113
19,Br.Br.N=C(N)SCCN [2-(2-Aminoethyl)isothiourea dihydrobromide],99.7
